The source made the active and inactive calls. How the calls were made is not given here.
Experiment: mitochondrial permeability transition pore blockers, isolated mitochondria – biochemical, dry powder samples, uHTS hits, dose response (AID 720728)
Settings: calcium retention capacity

CRC/CRC0 ratio at 50 uM (fold over control, higher = inhibition), active:
CNCCCC12CCC(c3ccccc31)c1ccccc12 1.82 fold, CN(C)CCCN1c2ccccc2Sc2ccc(Cl)cc21 1.97 fold, COc1cc(CNCCO)cc(Cl)c1OCc1ccccc1Cl 1.81 fold, CCN(CC)c1ccc(NC(=O)c2cc(Cl)ccc2OC)cc1 0.622 fold, Cc1cc(C)c2nc(N(CCCN(C)C)C(=O)c3ccc(S(=O)(=O)N4CCCCCC4)cc3)sc2c1 1.57 fold, C=CCNCCOc1ccc(C(C)(C)c2ccccc2)cc1 1.95 fold, N#Cc1c(NCCN)nc(-c2ccco2)c2c1CCCC2 1.81 fold, C=CCNCCCOc1ccc(C)cc1Br 1.53 fold, C=CCNCCOCCOc1ccc(Cl)cc1C(C)(C)C 1.81 fold, COCCCNCCCOc1ccc(Cl)cc1C(C)(C)C 2.13 fold, CNCCC=C1c2ccccc2CCc2ccccc21 1.66 fold, N=c1sccn1CC(=O)Nc1cccc(Oc2ccccc2)c1 1.91 fold, CC1CCCN(CCC(=O)c2ccc(Br)cc2)C1 (stereo unspecified) 2.73 fold, COC(=O)c1c(NC(=O)C2CCCCC2)sc2c1CC(C)(C)NC2(C)C 2.05 fold, Cc1ccc2nc(N(CCCN(C)C)C(=O)CCc3ccccc3)sc2c1 1.61 fold, CCOC(=O)N1CCN(S(=O)(=O)c2ccc(C(=O)N(CCCN(C)C)c3nc4c(C)c(C)ccc4s3)cc2)CC1 1.51 fold, COc1ccc(C)c2sc(N(CCCN(C)C)C(=O)CS(=O)(=O)c3ccc(F)cc3)nc12 1.4 fold, CCN(CC)CCCN=Cc1c(O)n(Cc2ccccc2)c(=O)c2ccccc12 1.3 fold, COc1cc(NC(=O)c2cc(-c3cccc(O)c3)on2)cc(OC)c1OC 1.93 fold, Cc1cc(C)c2nc(N(CCCN(C)C)C(=O)C3=COCCO3)sc2c1 1.4 fold, Cc1ccc2nc(N(CCN(C)C)C(=O)/C=C/c3cccs3)sc2c1 1.28 fold, COc1ccc(-n2cc(CNC3CCN(C)CC3)c(-c3cccc(F)c3)n2)cc1 1.5 fold, CN1CCC[C@@H]1CCO[C@](C)(c1ccccc1)c1ccc(Cl)cc1 1.81 fold, COc1ccc(Cl)cc1C(=O)Nc1ccc(CN2CCCCC2)cc1 2.57 fold, O=C(CC1NCCc2ccccc21)Nc1ccc(Cl)cc1 (stereo unspecified) 1.65 fold, CC(C)(C)c1ccccc1OCCCCCNCCO 1.82 fold
